Data as given in PubChem BioAssay (EPA / NIEHS).
Results filed as inconclusive are left out. The source made the active and inactive calls. The calls were made as follows: active = hit-call score of the fitted dose curve at least 0.9, where 1 is the maximum; inconclusive = response in the unintended direction; inactive = score below 0.9.

The compounds below were run on Glyceraldehyde-3-phosphate dehydrogenase (Homo sapiens) (UniProt P04406) (assay: CLD_GAPDH_6hr: CellzDirect (CLD) Gene Expression Assay for Baseline Control (Glyceraldehyde 3-phosphate dehydrogenase) at 6 hours (AID 2283681);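 also: active means increased signal relative to DMSO vehicle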).
In short: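 Primary human hepatocytes from two donor preparations, dosed at multiple concentrations with 0.2% DMSO vehicle; GAPDH mRNA measured 6 h after dosing by chemiluminescent quantitative nuclease protection assay (qNPA) on denatured lysates. Serves as background control; cytotoxicity annotated by morphology.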

Sequence of Glyceraldehyde-3-phosphate dehydrogenase (Homo sapiens) (P04406 whole entry, looked up): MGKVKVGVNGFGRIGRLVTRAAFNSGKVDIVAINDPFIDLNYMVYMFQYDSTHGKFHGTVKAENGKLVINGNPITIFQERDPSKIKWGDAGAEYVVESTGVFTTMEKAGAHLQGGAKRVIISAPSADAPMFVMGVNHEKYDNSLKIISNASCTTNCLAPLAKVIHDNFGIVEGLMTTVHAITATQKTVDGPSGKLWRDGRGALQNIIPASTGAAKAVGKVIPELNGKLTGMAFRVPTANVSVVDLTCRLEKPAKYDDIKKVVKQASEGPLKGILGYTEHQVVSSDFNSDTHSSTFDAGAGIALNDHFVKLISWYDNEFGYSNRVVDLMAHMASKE

Row | Structure (SMILES) | outcome
1 | CCOC(=O)[C@H](C)Oc1ccc(Oc2nc3ccc(Cl)cc3o2)cc1 | inactive
2 | CCCN(CCC)c1c([N+](=O)[O-])cc(C(F)(F)F)c(N)c1[N+](=O)[O-] | inactive
3 | CCCCCCC(C)OC(=O)COc1nc(F)c(Cl)c(N)c1Cl (configuration not stated) | inactive
4 | CCNc1nc(N)nc(Cl)n1 | inactive
5 | c1ccc2[nH]c(-c3cscn3)nc2c1 | inactive
6 | CCCCCOC(=O)COc1cc(N2C(=O)C3=C(CCCC3)C2=O)c(F)cc1Cl | inactive
7 | COCCO | inactive
8 | OB(O)O | inactive
9 | COC(=O)CSc1cc(N=c2sc(=O)n3n2CCCC3)c(F)cc1Cl | inactive
10 | CCCOC(=O)NCCCN(C)C | inactive

Each compound was assayed on HMG-CoA synthase (HMGCS2), HMGCS2 (gene 3158) (assay: CLD_HMGCS2_6hr: CellzDirect (CLD) Gene Expression Assay for HMG-CoA synthase (HMGCS2) at 6 hours (AID 2283682);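 also: actives raise HMGCS2 transcript above the 0.2% DMSO vehicle baseline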).
In short: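 Primary human hepatocytes dosed daily with fresh chemical, 0.2% DMSO vehicle; HMGCS2 mRNA measured at 6 h by qNPA chemiluminescence. Gain of signal fitted against DMSO; cytotoxicity flagged from phase-contrast morphology.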

Row | Structure (SMILES) | outcome | AC50
11 | c1ccc(Nc2ccccc2)cc1 | inactive | –
12 | CCCCOC(=O)[C@@H](C)Oc1ccc(Oc2ccc(C(F)(F)F)cn2)cc1 | inactive | –
13 | Oc1ccc(C(c2ccc(O)cc2)C(Cl)(Cl)Cl)cc1 | inactive | –
14 | CSC(=O)c1cccc2nnsc12 | inactive | –
15 | CN(C)C(=O)Nc1ccc(Cl)c(Cl)c1 | inactive | –
16 | CCN(CC)C(=O)c1cccc(C)c1 | inactive | –
17 | N#CSCSc1nc2ccccc2s1 | – | 7.13 µM (active)

These compounds were tested on xenobiotic metabolism (CYP1A2), CYP1A2 (gene 1544) (assay: CLD_CYP1A2_24hr: CellzDirect (CLD) Gene Expression Assay for xenobiotic metabolism (CYP1A2) at 24 hours (AID 2283683)).
In short: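 Primary human hepatocytes from two donor preparations dosed daily with multiple concentrations of chemical, 0.2% DMSO vehicle. CYP1A2 mRNA at 24 h quantified by qNPA chemiluminescence; gain of signal analyzed relative to DMSO. Cytotoxicity flagged by phase-contrast morphology.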

Row | Structure (SMILES) | outcome | AC50
18 | CCOC(=O)[C@H](C)Oc1ccc(Oc2nc3ccc(Cl)cc3o2)cc1 | inactive | –
19 | CCCN(CCC)c1c([N+](=O)[O-])cc(C(F)(F)F)c(N)c1[N+](=O)[O-] | – | 2.34 µM (active)
20 | c1ccc(Nc2ccccc2)cc1 | – | 6.41 µM (active)
21 | CCCCOC(=O)[C@@H](C)Oc1ccc(Oc2ccc(C(F)(F)F)cn2)cc1 | – | 20 µM (active)
22 | CCOC(=O)NCCOc1ccc(Oc2ccccc2)cc1 | inactive | –
23 | CCCCCCC(C)OC(=O)COc1nc(F)c(Cl)c(N)c1Cl (configuration not stated) | inactive | –
24 | CCNc1nc(N)nc(Cl)n1 | inactive | –
25 | Oc1ccc(C(c2ccc(O)cc2)C(Cl)(Cl)Cl)cc1 | inactive | –
26 | CSC(=O)c1cccc2nnsc12 | – | 20 µM (active)
27 | c1ccc2[nH]c(-c3cscn3)nc2c1 | – | 0.345 µM (active)
28 | CCN(Cc1c(F)cccc1Cl)c1c([N+](=O)[O-])cc(C(F)(F)F)cc1[N+](=O)[O-] | – | 0.418 µM (active)
29 | CCCCCOC(=O)COc1cc(N2C(=O)C3=C(CCCC3)C2=O)c(F)cc1Cl | inactive | –
30 | CN(C)C(=O)Nc1ccc(Cl)c(Cl)c1 | – | 4.42 µM (active)
31 | O=C(Nc1ccc([N+](=O)[O-])cc1Cl)c1cc(Cl)ccc1O | – | 3.97 µM (active)
32 | CCN(CC)C(=O)c1cccc(C)c1 | inactive | –
33 | OB(O)O | inactive | –
34 | N#CSCSc1nc2ccccc2s1 | – | 7.18 µM (active)
35 | CCOC(=O)C(C)Oc1ccc(Oc2cnc3cc(Cl)ccc3n2)cc1 (configuration not stated) | inactive | –
36 | CCCCOCCOCCOCc1cc2c(cc1CCC)OCO2 | – | 0.858 µM (active)
37 | S=C(S)NCCNC(=S)S.[Mn+2].[S-]C([S-])=NCCN=C([S-])[S-].[Zn+2] | inactive | –
38 | COC(=O)c1cccc(C)c1S(=O)(=O)NC(=O)Nc1nc(OCC(F)(F)F)nc(N(C)C)n1 | – | 6.03 µM (active)
39 | CCCCC(CC)CN1C(=O)C2C3C=CC(C3)C2C1=O (configuration not stated) | – | 7.81 µM (active)

What follows are compounds tested on Cytochrome P450 2C19 (Homo sapiens) (UniProt P33261) (assay: CLD_CYP2C19_24hr: CellzDirect (CLD) Gene Expression Assay for xenobiotic metabolism (CYP2C19) at 24 hours (AID 2283687);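 also: activity means mRNA induction above DMSO vehicle baseline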).
In short: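 Primary human hepatocytes (two donor preparations) dosed daily with fresh test chemical in 0.2% DMSO vehicle; CYP2C19 mRNA induction measured at 24 h by quantitative nuclease protection assay with chemiluminescence, fitted for gain of signal versus DMSO.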

Sequence of Cytochrome P450 2C19 (Homo sapiens) (P33261 whole entry, looked up): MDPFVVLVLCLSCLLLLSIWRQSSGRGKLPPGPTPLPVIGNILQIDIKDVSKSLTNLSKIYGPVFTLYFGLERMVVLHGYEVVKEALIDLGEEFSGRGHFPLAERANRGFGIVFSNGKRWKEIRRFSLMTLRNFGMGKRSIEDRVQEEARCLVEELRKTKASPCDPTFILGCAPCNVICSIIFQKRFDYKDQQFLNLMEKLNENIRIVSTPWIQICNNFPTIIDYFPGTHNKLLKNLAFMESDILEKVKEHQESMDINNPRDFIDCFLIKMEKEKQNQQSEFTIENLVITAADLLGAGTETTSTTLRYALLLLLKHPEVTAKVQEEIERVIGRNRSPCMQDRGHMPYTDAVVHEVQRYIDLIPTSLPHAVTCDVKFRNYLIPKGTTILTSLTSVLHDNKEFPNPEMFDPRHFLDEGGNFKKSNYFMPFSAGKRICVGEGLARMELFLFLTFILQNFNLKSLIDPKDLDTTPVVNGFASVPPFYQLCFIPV

Row | Structure (SMILES) | outcome
40 | c1ccc(Nc2ccccc2)cc1 | inactive
41 | CCOC(=O)NCCOc1ccc(Oc2ccccc2)cc1 | inactive
42 | Oc1ccc(C(c2ccc(O)cc2)C(Cl)(Cl)Cl)cc1 | inactive
43 | CSC(=O)c1cccc2nnsc12 | inactive
44 | CCN(CC)C(=O)c1cccc(C)c1 | inactive
45 | COC(=O)CSc1cc(N=c2sc(=O)n3n2CCCC3)c(F)cc1Cl | inactive
46 | S=C(S)NCCNC(=S)S.[Mn+2].[S-]C([S-])=NCCN=C([S-])[S-].[Zn+2] | inactive

What follows are compounds tested on Cytochrome P450 2C9 (Homo sapiens) (UniProt P11712) (assay: CLD_CYP2C9_24hr: CellzDirect (CLD) Gene Expression Assay for xenobiotic metabolism (CYP2C9) at 24 hours (AID 2283688)).
In short: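 Primary human hepatocytes from two donor preparations, dosed daily for two days at multiple concentrations; vehicle 0.2% DMSO. CYP2C9 mRNA induction at 24 h measured by qNPA chemiluminescence relative to DMSO; cytotoxicity annotated from morphology.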

Row | Structure (SMILES) | outcome
47 | CCOC(=O)[C@H](C)Oc1ccc(Oc2nc3ccc(Cl)cc3o2)cc1 | inactive
48 | c1ccc(Nc2ccccc2)cc1 | inactive
49 | CCOC(=O)NCCOc1ccc(Oc2ccccc2)cc1 | inactive
50 | CCCCCCC(C)OC(=O)COc1nc(F)c(Cl)c(N)c1Cl (configuration not stated) | inactive
51 | CCNc1nc(N)nc(Cl)n1 | inactive
52 | CCCCCOC(=O)COc1cc(N2C(=O)C3=C(CCCC3)C2=O)c(F)cc1Cl | inactive
53 | O=C(Nc1ccc([N+](=O)[O-])cc1Cl)c1cc(Cl)ccc1O | inactive
54 | COCCO | inactive
55 | CCCCOCCOCCOCc1cc2c(cc1CCC)OCO2 | inactive
56 | COC(=O)c1cccc(C)c1S(=O)(=O)NC(=O)Nc1nc(OCC(F)(F)F)nc(N(C)C)n1 | inactive

These compounds were tested on Cytochrome P450 3A4 (Homo sapiens) (UniProt P08684) (assay: CLD_CYP3A4_24hr: CellzDirect (CLD) Gene Expression Assay for xenobiotic metabolism (CYP3A4) at 24 hours (AID 2283689)).
In short: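 Primary human hepatocytes from two donors dosed daily with fresh compound for two days, 0.2% DMSO vehicle. CYP3A4 mRNA at 24 hr by qNPA chemiluminescence; gain-of-signal fit versus DMSO, cytotoxicity flagged by morphology.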

Sequence of Cytochrome P450 3A4 (Homo sapiens) (P08684 whole entry, looked up): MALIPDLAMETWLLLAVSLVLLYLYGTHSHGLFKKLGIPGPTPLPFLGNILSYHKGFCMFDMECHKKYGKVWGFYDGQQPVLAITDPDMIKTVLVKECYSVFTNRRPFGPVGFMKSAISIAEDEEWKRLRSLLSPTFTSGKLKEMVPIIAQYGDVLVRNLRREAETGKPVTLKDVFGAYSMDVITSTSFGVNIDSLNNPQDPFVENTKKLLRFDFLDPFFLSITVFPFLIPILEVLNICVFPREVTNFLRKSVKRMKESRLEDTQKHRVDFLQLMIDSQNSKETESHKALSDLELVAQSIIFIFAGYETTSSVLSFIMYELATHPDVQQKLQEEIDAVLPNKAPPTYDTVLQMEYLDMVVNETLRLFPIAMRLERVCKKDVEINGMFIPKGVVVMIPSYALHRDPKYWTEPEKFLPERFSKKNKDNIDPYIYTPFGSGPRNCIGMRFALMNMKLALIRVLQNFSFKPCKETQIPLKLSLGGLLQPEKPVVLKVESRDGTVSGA

Row | Structure (SMILES) | AC50 | outcome
57 | CCCN(CCC)c1c([N+](=O)[O-])cc(C(F)(F)F)c(N)c1[N+](=O)[O-] | 8.44 µM (active) | –
58 | c1ccc(Nc2ccccc2)cc1 | – | inactive
59 | CCCCOC(=O)[C@@H](C)Oc1ccc(Oc2ccc(C(F)(F)F)cn2)cc1 | – | inactive
60 | CCCCCCC(C)OC(=O)COc1nc(F)c(Cl)c(N)c1Cl (configuration not stated) | – | inactive
61 | CSC(=O)c1cccc2nnsc12 | – | inactive
62 | CCN(Cc1c(F)cccc1Cl)c1c([N+](=O)[O-])cc(C(F)(F)F)cc1[N+](=O)[O-] | 1.45 µM (active) | –
63 | CCCCCOC(=O)COc1cc(N2C(=O)C3=C(CCCC3)C2=O)c(F)cc1Cl | 4.01 µM (active) | –
64 | O=C(Nc1ccc([N+](=O)[O-])cc1Cl)c1cc(Cl)ccc1O | – | inactive
65 | OB(O)O | – | inactive
66 | COC(=O)CSc1cc(N=c2sc(=O)n3n2CCCC3)c(F)cc1Cl | 1.9 µM (active) | –
67 | N#CSCSc1nc2ccccc2s1 | – | inactive
68 | CCOC(=O)C(C)Oc1ccc(Oc2cnc3cc(Cl)ccc3n2)cc1 (configuration not stated) | – | inactive
69 | CCCOC(=O)NCCCN(C)C | – | inactive
70 | S=C(S)NCCNC(=S)S.[Mn+2].[S-]C([S-])=NCCN=C([S-])[S-].[Zn+2] | – | inactive
71 | COC(=O)c1cccc(C)c1S(=O)(=O)NC(=O)Nc1nc(OCC(F)(F)F)nc(N(C)C)n1 | 20 µM (active) | –
72 | CCCCC(CC)CN1C(=O)C2C3C=CC(C3)C2C1=O (configuration not stated) | 20 µM (active) | –
